Results taken from the supplement of paper PMC6555819.

Tests used:
Assay in all cases: PBM binding z-score (relative to random genomic background probes); higher = stronger binding; sequences stand for … in GC…GCGATTGACAGCGTAGAATGAAGG
[1] = test system: FXR:RXRa (NR concentration 270 nM, RXRa partner concentration 90 nM)
Summary of the method: (§1)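 Ligand-free nuclear receptor dimers were bound for 1 h to custom Agilent 4×180K protein-binding microarrays. Detection used antibodies against each partner (one per run). Binding z-scores rest on regression-normalized fluorescence, with random background probes as the reference.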

[2] = test system: LXRa:RXRa (NR concentration 270 nM, RXRa partner concentration 90 nM)
Summary of the method: as §1

[3] = test system: LXRa homodimer (NR concentration 270 nM)
Summary of the method: as §1

[4] = test system: LXRb:RXRa (NR concentration 270 nM, RXRa partner concentration 90 nM)
Summary of the method: as §1

[5] = test system: LXRb homodimer (NR concentration 270 nM)
Summary of the method: as §1

[6] = test system: PPARa:RXRa (NR concentration 270 nM, RXRa partner concentration 90 nM)
Summary of the method: as §1

[7] = test system: PPARg:RXRa (NR concentration 180 nM, RXRa partner concentration 90 nM)
Summary of the method: as §1

[8] = test system: PPARg:RXRa 270nM:90nM, anti-RXR (NR concentration 270 nM, RXRa partner concentration 90 nM)
Summary of the method: as §1

[9] = test system: PPARg:RXRa 30nM:10nM, anti-RXR (NR concentration 30 nM, RXRa partner concentration 10 nM)
Summary of the method: as §1

[10] = test system: PPARg:RXRa 90nM:30nM, anti-RXR (NR concentration 90 nM, RXRa partner concentration 30 nM)
Summary of the method: as §1

[11] = test system: PPARg:RXRa DBDmut IVT, anti-RXR (DBD mutation: RXRa K156A/R161A, NR concentration 270 nM, RXRa partner concentration 90 nM)
Summary of the method: as §1

[12] = test system: PPARg:RXRa IVT, anti-PPARg (NR concentration 270 nM, RXRa partner concentration 90 nM)
Summary of the method: as §1

[13] = test system: PPARg DBDmut:RXRa IVT, anti-PPARg (DBD mutation: PPARg1 K132A/R137A, NR concentration 270 nM, RXRa partner concentration 90 nM)
Summary of the method: as §1

[14] = test system: PPARg DBDmut IVT, anti-PPARg (DBD mutation: PPARg1 K132A/R137A, NR concentration 270 nM)
Summary of the method: as §1

[15] = test system: PPARg homodimer (NR concentration 180 nM)
Summary of the method: as §1

[16] = test system: PXR:RXRa (NR concentration 270 nM, RXRa partner concentration 90 nM)
Summary of the method: as §1

[17] = test system: PXR homodimer (NR concentration 270 nM)
Summary of the method: as §1

[18] = test system: RARa:RXR (NR concentration 270 nM, RXRa partner concentration 90 nM)
Summary of the method: as §1

[19] = test system: RARa homodimer (NR concentration 270 nM)
Summary of the method: as §1

[20] = test system: RARb:RXRa (NR concentration 270 nM, RXRa partner concentration 90 nM)
Summary of the method: as §1

| Sequence | PBM binding z-score [1] | PBM binding z-score [2] | PBM binding z-score [3] | PBM binding z-score [4] | PBM binding z-score [5] | PBM binding z-score [6] | PBM binding z-score [7] | PBM binding z-score [8] | PBM binding z-score [9] | PBM binding z-score [10] | PBM binding z-score [11] | PBM binding z-score [12] | PBM binding z-score [13] | PBM binding z-score [14] | PBM binding z-score [15] | PBM binding z-score [16] | PBM binding z-score [17] | PBM binding z-score [18] | PBM binding z-score [19] | PBM binding z-score [20] |
| --- | --- | --- | --- | --- | --- | --- | --- | --- | --- | --- | --- | --- | --- | --- | --- | --- | --- | --- | --- | --- |
| TCTTGTAGATCAACAGGAGGTTAAGAACGATCGA | 0.185 | 0.857 | 0.191 | 0.748 | -0.245 | 1.36 | 0.136 | 1.3 | 2.75 | 1.81 | 1.71 | 0.594 | 0.843 | 0.593 | 0.264 | 0.722 | -0.175 | 0.889 | 0.0224 | 0.446 |
| GCTGCTAGGTCAGGTTGGTCACCTAACGGGTACG | 1.01 | 0.907 | -0.299 | 0.43 | -0.281 | 1.56 | 0.627 | 1.15 | -0.264 | 0.22 | 2.48 | 2.8 | -1.27 | -1.36 | 0.888 | 0.48 | -0.213 | 1.27 | 0.0555 | 3.39 |
| CGTCCAAGATCAGCAGGTCAGTGAAAGCGACGTG | 0.239 | 0.32 | 0.0834 | 0.195 | -0.306 | 0.671 | 0.0765 | 0.227 | -0.568 | -0.405 | 0.000191 | -0.104 | -0.863 | -0.238 | 0.712 | 0.136 | -0.221 | 0.583 | -0.407 | 1.97 |
| CTCGAAAGGTCGTGCTCAGGTGAGTTTACCAAAC | 5.01 | 4.08 | 0.0619 | 3.31 | 0.366 | 4.6 | 1.98 | 3.86 | 1.67 | 2.65 | 0.999 | 1.89 | 0.777 | 0.0952 | 3.04 | 3.93 | 1.33 | 4.47 | 0.43 | 3.79 |
| TAGCCTAGGCCATTGGGCCAGTATAGTACGCATC | -0.681 | -0.881 | -0.612 | -0.883 | -1.27 | -1.09 | 0.237 | -0.512 | -0.597 | -0.438 | -0.378 | 0.553 | -1.56 | -0.875 | -1.33 | -0.947 | -0.712 | -0.936 | -0.489 | 0.356 |
| CCAACTAGGTCACAGAGGTCAAAGTCCGTGCGTA | 7.03 | 6.68 | 7.62 | 6.53 | 2.14 | 6.53 | 9.3 | 7.99 | 5.85 | 7.48 | 8.13 | 8.5 | 1.22 | 2.03 | 5.09 | 6.64 | 11.9 | 7.08 | 2.03 | 5.31 |
| GGAACGAGGGCATTCGAGTTGACAGCATGGCGAT | 1.65 | 1.9 | -0.394 | -0.0362 | -0.953 | 1.34 | 0.875 | 0.675 | -0.547 | -0.0204 | 2.98 | 2.46 | 0.222 | -0.00883 | -0.393 | 3.85 | 1.46 | 0.951 | -0.555 | 1.87 |
| GCGACTGGGGCATCAGCATGTTACCATAACTTAA | -0.56 | -0.551 | -0.462 | 0.363 | -0.493 | 0.258 | 0.836 | 0.643 | -0.13 | -0.0118 | 3.55 | 2.94 | -0.0811 | -0.739 | -0.0822 | -0.238 | -0.758 | -0.253 | -0.423 | 0.376 |
| CCTCCAAGGTCAGAGAGGTCAGTGAATGCCGAGT | 5.62 | 5.09 | 2.77 | 4.43 | 0.381 | 4.71 | 3.2 | 4.06 | 1 | 2.54 | 2.56 | 2.91 | -0.128 | -1.11 | 3.5 | 5.94 | 10.8 | 4.82 | 0.862 | 5.18 |
| CCTAGCAGGCCAATCTGGGTGACTCAAGGCTTGA | -0.438 | -0.53 | -0.891 | -0.476 | -0.85 | 1.26 | 0.507 | 0.524 | -0.938 | -0.00968 | 2.96 | 3.53 | -0.721 | -0.739 | -0.0827 | -0.581 | -0.777 | 0.391 | -0.515 | 0.0785 |
| GCTGCTAGGTCAACTGCTGGTCAGCTAAAGCTCG | 4.1 | 3.03 | 0.0225 | 1.95 | -0.0517 | 3.53 | 2.54 | 2.94 | 0.291 | 1.66 | 5.01 | 4.38 | -0.67 | -1.29 | 0.927 | 1.25 | -0.956 | 2.52 | -0.88 | 4.34 |
| CGTCCAAGGTCAAAGATCAGTGAAGAGATGACGG | 6.99 | 5.44 | 0.528 | 4.2 | 1.25 | 5.75 | 6.08 | 6.43 | 3.08 | 5.64 | 3.3 | 3.88 | 0.698 | -0.108 | 2.98 | 4.59 | 1.01 | 5.63 | 1.03 | 5.16 |
| CGTGCAAGGTCAAAGGTCAGTGAAGAGATGACGG | 8.16 | 6.9 | 3.14 | 6.7 | 1.86 | 7.4 | 10.9 | 9.02 | 7.56 | 9.38 | 4.05 | 5.94 | 1.68 | 0.658 | 4.64 | 7.09 | 1.48 | 8.94 | 1.9 | 5.91 |
